Our source for the binding signal values is paper PMC8384837, “Expanding the binding specificity for RNA recognition by a PUF domain”.

Assay in all cases: yeast three-hybrid, YBZ-1, SC-Leu-His + 0.5 mM 3-AT, 4 days
What all share (details): tags: N-Gal4 AD-HA kept; label: inside an RPR1-promoter hybrid RNA with tandem MS2 sites; ssRNA

Assay [1] has as its target PUM1 PUF domain R3-THE (Homo sapiens, UniProt Q14671 828-1176, C935T;R936H;Q939E). A digest of the protocol: (§1)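 Matching RNA elements and Pumilio-1 PUF domain libraries, randomized at the three base-contacting residues of every repeat, were co-expressed from a centromeric plasmid in strain YBZ-1 (LexA–MS2 coat fusion, HIS3 reporter). The repeat regions were PCR-amplified and Illumina-sequenced from cells grown four days on SC-Leu (input) or SC-Leu-His + 0.5 mM 3-AT (selection). The interaction score is the log change in variant frequency from input to selection. It is computed in log2, with a pseudocount of 1 for absent variants.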

Assay [2] concerns the target T1, PUM1 PUF domain R6-GWI (Homo sapiens, UniProt Q14671 828-1176, N1043G;Y1044W;Q1047I).
T1 sequence: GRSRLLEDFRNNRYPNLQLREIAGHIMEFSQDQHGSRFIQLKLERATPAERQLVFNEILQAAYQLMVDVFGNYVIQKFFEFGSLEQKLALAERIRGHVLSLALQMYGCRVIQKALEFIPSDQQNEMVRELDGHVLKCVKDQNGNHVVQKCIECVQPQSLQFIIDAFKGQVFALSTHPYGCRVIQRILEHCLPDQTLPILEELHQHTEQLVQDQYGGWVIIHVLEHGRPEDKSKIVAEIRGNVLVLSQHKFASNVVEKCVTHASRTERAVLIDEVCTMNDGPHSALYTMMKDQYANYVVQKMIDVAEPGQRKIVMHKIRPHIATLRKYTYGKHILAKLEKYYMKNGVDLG
A digest of the protocol: as §1

Assay [3] deals with PUM1 PUF domain R4-CRA (Homo sapiens, UniProt Q14671 828-1176, N971C;H972R;Q975A). The method in brief:
as §1

Assay [4] has as its target T2, PUM1 PUF domain R6-SRD (Homo sapiens, UniProt Q14671 828-1176, N1043S;Y1044R;Q1047D).
T2 sequence: T1 sequence with G216S, W217R, I220D
A digest of the protocol: as §1

Assay [5] deals with PUM1 PUF domain R7-RNR (Homo sapiens, UniProt Q14671 828-1176, S1079R;E1083R). A digest of the protocol:
as §1

In assay [6] the target is PUM1 PUF domain R5-CNH (Homo sapiens, UniProt Q14671 828-1176, R1008N;Q1011H). A digest of the protocol:
as §1

Assay [7] has as its target PUM1 PUF domain R5-RAT (Homo sapiens, UniProt Q14671 828-1176, C1007R;R1008A;Q1011T). A digest of the protocol: as §1
Assay [8] concerns the target PUM1 PUF domain R8-KFL (Homo sapiens, UniProt Q14671 828-1176, N1122K;Y1123F;Q1126L). A digest of the protocol:
as §1

The target of assay [9] is PUM1 PUF domain R4-DHA (Homo sapiens, UniProt Q14671 828-1176, N971D;Q975A). The method in brief:
as §1

Assay [10] concerns the target PUM1 PUF domain R4-LHH (Homo sapiens, UniProt Q14671 828-1176, N971L;Q975H). A digest of the protocol:
as §1

Where a chain is given by its changes, count along the chain named.

For the sequence “GGCUAGAACUAGUGGAUCCCCCGGCGCCCGGCGGCUCGAGCCCGGGUAAGUGUAAAUAGUCUGCAUGCCGCCGGGCGCCAUGCCUGCAGGUCGACUCUAGAAAACAUG”, the binding signal in assay [1] is 2.11 log2 enrichment (interaction score); in [2] it was 2.34 log2 enrichment (interaction score); in [3], 3.82 log2 enrichment (interaction score).

Turning to “GGCUAGAACUAGUGGAUCCCCCGGCGCCCGGCGGCUCGAGCCCGGGUAAGUGGAAAUAGUCUGCAUGCCGCCGGGCGCCAUGCCUGCAGGUCGACUCUAGAAAACAUG”, the binding signal in assay [4] was 4.81 log2 enrichment (interaction score).

Consider “GGCUAGAACUAGUGGAUCCCCCGGCGCCCGGCGGCUCGAGCCCGGGUAAGUCUAAAUAGUCUGCAUGCCGCCGGGCGCCAUGCCUGCAGGUCGACUCUAGAAAACAUG”, for which, in assay [5], the binding signal was 4.72 log2 enrichment (interaction score).

In the case of “GGCUAGAACUAGUGGAUCCCCCGGCGCCCGGCGGCUCGAGCCCGGGUAAGUUUAAAUAGUCUGCAUGCCGCCGGGCGCCAUGCCUGCAGGUCGACUCUAGAAAACAUG”, the binding signal in assay [5] is 5.92 log2 enrichment (interaction score).

As to “GGCUAGAACUAGUGGAUCCCCCGGCGCCCGGCGGCUCGAGCCCGGGUAAGUGUUAAUAGUCUGCAUGCCGCCGGGCGCCAUGCCUGCAGGUCGACUCUAGAAAACAUG”, the binding signal in assay [6] is 2.78 log2 enrichment (interaction score); in assay [7], 1.36 log2 enrichment (interaction score).

“GGCUAGAACUAGUGGAUCCCCCGGCGCCCGGCGGCUCGAGCCCGGGUAAGCGUAAAUAGUCUGCAUGCCGCCGGGCGCCAUGCCUGCAGGUCGACUCUAGAAAACAUG”: the binding signal in [8] was 4.76 log2 enrichment (interaction score).

For the sequence “GGCUAGAACUAGUGGAUCCCCCGGCGCCCGGCGGCUCGAGCCCGGGUAAGUGUCAAUAGUCUGCAUGCCGCCGGGCGCCAUGCCUGCAGGUCGACUCUAGAAAACAUG”, in [7], the binding signal was 3.06 log2 enrichment (interaction score).

Consider “GGCUAGAACUAGUGGAUCCCCCGGCGCCCGGCGGCUCGAGCCCGGGUAAGUGUACAUAGUCUGCAUGCCGCCGGGCGCCAUGCCUGCAGGUCGACUCUAGAAAACAUG”, for which the binding signal in [9] is 5.96 log2 enrichment (interaction score).

As to “GGCUAGAACUAGUGGAUCCCCCGGCGCCCGGCGGCUCGAGCCCGGGUAAGUGUAUAUAGUCUGCAUGCCGCCGGGCGCCAUGCCUGCAGGUCGACUCUAGAAAACAUG”, in [10], the binding signal was 4.06 log2 enrichment (interaction score).
